# PPARg SRC1 recr – PPARgamma agonists recruiting SRC-1 coactivator, primary screen, biochemical; Peroxisome proliferator-activated receptor gamma (Homo sapiens), P37231; PPARgamma-SRC-1 coactivator recruitment biochemical assay; activation, % at 8 µM; 0.41% of 200,000 active; AID 631, 2007; in the data active means activation above about 19%;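 further: 0% = DMSO and 100% = reference agonist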
# SRC3 TRFRET art – TR-FRET detection interference compounds, artefact control for PPARgamma SRC-3 recruitment agonists, biochemical, TR-FRET ratio; TR-FRET ratio at 8 µM; 0.39% of 99,000 active; AID 1048, 2008; TR-FRET artefact counter-screen, PPARgamma/SRC-3 format; hits give high values
# SRC1 TRFRET art – TR-FRET detection interference compounds, primary screen, artefact control for PPARgamma SRC-1 recruitment agonists, biochemical, TR-FRET emission ratio; TR-FRET detection artefact counter-screen; hits give high values; TR-FRET ratio at 8 µM; 0.34% of 99,000 active; AID 1051, 2008; in the data active means TR-FRET ratio above about 2300
# PPARg SRC-3 ag – PPARgamma agonists recruiting SRC-3 coactivator, primary screen, biochemical; Peroxisome proliferator-activated receptor gamma (Homo sapiens), P37231; biochemical PPARgamma/SRC-3 coactivator recruitment assay; activation, % at 8 µM; 0.26% of 200,000 active; in the data active means activation above about 23%;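 further: 0% = DMSO and 100% = reference agonist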
# TR-FRET SRC-2 ct – TR-FRET signal artefacts, primary screen, artefact control for PPARgamma SRC-2 agonist project, biochemical; TR-FRET artefact counter-screen; hits give high values; TR-FRET ratio at 8 µM; 0.4% of 200,000 active
# PPARg SRC-2 ag – agonists of PPARg-SRC-2 recruitment, primary screen, biochemical, HTS; PPARgamma LBD-SRC-2 recruitment; activation, % at 8 µM; 0.34% of 200,000 active; AID 1032, 2008; in the data active means activation above about 22%;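 further: 0% = vehicle and 100% = reference agonist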
# PPARg SRC2 ag – agonists of PPARgamma SRC-2 coactivator recruitment, confirmation, biochemical, HTS. shares compounds with PPARg SRC-3 ag. biochemical SRC-2 recruitment by PPARgamma. activation, % at 8 µM. 52% of 790 active. AID 1297, 2008; in the data active means activation above about 22%;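 further: 0% = vehicle alone and 100% = reference agonist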
# PPARg SRC1 ag – PPARgamma agonists recruiting SRC-1 coactivator, confirmation, biochemical. 43% of 790 active. AID 1300, 2008. activation, % at 8 µM. shares compounds with PPARg SRC-3 ag. PPARgamma–SRC-1 coactivator recruitment biochemical assay; in the data active means activation above about 20%;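 further: 0% = vehicle wells and 100% = reference agonist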
# PPARg SRC3 conf – PPARgamma-driven SRC-3 coactivator recruitment agonists, confirmation, biochemical; shares compounds with PPARg SRC-3 ag; biochemical PPARgamma-SRC-3 coactivator recruitment, agonist mode; activation, % at 8 µM; 29% of 790 active; in the data active means activation above about 24%;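 further: 0% = vehicle wells and 100% = reference agonist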
# Target sequence (P37231 whole entry, looked up): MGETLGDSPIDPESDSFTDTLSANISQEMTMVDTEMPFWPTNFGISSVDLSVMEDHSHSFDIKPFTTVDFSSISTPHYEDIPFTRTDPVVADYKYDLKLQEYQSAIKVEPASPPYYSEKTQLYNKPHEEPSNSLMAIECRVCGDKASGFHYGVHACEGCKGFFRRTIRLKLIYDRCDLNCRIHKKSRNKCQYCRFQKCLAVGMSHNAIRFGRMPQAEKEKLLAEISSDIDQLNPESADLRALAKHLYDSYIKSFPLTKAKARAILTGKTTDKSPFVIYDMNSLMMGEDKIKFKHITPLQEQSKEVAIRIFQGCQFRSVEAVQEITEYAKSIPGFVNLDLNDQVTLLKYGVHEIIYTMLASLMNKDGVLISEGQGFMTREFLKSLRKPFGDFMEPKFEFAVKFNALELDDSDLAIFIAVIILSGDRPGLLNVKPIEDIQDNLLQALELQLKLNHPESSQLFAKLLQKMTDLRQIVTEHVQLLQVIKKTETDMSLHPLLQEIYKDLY
# Target sequence (Q9Y6Q9 whole entry, looked up): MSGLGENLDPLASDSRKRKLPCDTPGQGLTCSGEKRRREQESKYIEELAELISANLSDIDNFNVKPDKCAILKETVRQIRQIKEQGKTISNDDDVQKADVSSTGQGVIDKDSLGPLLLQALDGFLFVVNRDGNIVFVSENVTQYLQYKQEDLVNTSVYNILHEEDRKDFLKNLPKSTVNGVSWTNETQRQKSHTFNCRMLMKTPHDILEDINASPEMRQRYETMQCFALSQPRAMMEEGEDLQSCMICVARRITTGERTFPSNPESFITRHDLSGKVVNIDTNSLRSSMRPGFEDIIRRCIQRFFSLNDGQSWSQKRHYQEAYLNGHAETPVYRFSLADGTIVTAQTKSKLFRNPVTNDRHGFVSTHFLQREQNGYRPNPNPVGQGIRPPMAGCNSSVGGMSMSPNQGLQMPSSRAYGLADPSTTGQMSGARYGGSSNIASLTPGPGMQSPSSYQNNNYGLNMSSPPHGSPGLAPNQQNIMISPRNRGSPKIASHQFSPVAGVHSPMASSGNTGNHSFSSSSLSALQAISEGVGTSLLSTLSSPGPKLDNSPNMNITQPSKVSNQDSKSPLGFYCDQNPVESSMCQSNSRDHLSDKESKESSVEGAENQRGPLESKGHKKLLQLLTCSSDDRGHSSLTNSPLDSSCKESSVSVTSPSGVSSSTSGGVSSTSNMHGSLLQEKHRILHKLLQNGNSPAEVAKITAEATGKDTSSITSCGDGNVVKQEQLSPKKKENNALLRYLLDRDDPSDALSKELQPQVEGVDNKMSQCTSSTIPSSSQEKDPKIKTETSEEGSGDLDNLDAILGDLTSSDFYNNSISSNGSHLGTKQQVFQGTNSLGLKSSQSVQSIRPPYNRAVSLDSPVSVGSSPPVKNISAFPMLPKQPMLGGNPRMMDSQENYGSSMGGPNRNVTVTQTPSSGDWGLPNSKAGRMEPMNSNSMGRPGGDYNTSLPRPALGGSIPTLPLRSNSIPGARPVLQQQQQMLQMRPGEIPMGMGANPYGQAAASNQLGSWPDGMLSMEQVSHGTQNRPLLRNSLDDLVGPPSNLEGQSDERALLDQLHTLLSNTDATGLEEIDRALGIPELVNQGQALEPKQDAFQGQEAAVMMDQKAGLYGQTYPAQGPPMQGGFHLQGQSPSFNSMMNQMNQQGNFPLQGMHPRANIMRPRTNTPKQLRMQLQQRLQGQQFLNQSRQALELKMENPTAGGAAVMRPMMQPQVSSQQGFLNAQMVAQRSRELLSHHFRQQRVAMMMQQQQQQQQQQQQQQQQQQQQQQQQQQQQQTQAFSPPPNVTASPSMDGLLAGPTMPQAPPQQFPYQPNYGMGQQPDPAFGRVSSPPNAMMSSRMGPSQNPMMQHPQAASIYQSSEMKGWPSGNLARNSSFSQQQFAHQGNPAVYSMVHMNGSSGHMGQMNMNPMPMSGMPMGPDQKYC
# Starred values were filed as active, the others as inactive; . = no result shown. Hits are enriched below; roughly 0.84% of the tested compounds scored in any of these assays. Unless noted, no stated cut-off is given here; in the data, active means TR-FRET ratio above about 2000; inactive means the rest.
SMILES,PPARg SRC1 recr,SRC3 TRFRET art,SRC1 TRFRET art,PPARg SRC-3 ag,TR-FRET SRC-2 ct,PPARg SRC-2 ag,PPARg SRC2 ag,PPARg SRC1 ag,PPARg SRC3 conf
O=C(CSc1nc2c(c(=O)[nH]1)CCC2)Nc1cccc(Cl)c1,4.8,.,.,-13.8,1428,-5.0,.,.,.
O=C(CCCCCn1c(=O)[nH]c2ccccc2c1=O)NCCCN1CCN(c2ccccc2F)CC1,0.5,.,.,-6.0,1539,4.9,.,.,.
CCn1c(=O)cc(SCC(=O)NCc2ccc(C)cc2)c2ccccc21,50.0*,.,.,75.6*,3248*,70.2*,51.3*,33.9*,31.8*
COc1ccc2c(c1)CCCC21NC(=O)N(CC(=O)NC(=O)NCc2ccccc2)C1=O (configuration not stated),5.5,1791,1803,-1.9,1602,-3.1,.,.,.
O=C(CCc1nnc(CCC2CCCCC2)o1)NCc1ccon1,5.4,1592,1849,2.5,1517,-0.8,.,.,.
Cc1ccc(S(=O)(=O)c2c(CO)c(-c3ccccc3)nn2C)cc1,16.7,1207,1892,34.4*,1327,9.5,10.5,15.9,17.9
Cn1c(=O)cc(SCC(=O)Nc2ccccn2)c2ccccc21,44.6*,.,.,65.1*,2585*,59.0*,33.8*,23.5*,26.7*
Cc1ccc(Cn2ccc(NC(=O)c3cc(-c4cccs4)on3)n2)cc1,-3.0,1704,1775,0.1,1759,0.8,.,.,.
CC(Sc1nnc(-c2ccc(Cl)cc2Cl)n1Cc1ccccc1)C(=O)Nc1nccs1 (configuration not stated),37.1*,.,.,17.9,1618,6.8,18.6,28.0*,26.3*
O=C1CSC2=NCN(c3ccc4c(c3)OCO4)CN12,1.9,.,.,-5.3,1524,-8.0,.,.,.
Cc1c(CNC2CCCC2)c(C(=O)O)c(C)n1Cc1ccccc1,-5.3,1276,1664,-3.0,1498,0.0,.,.,.
O=C(CS(=O)(=O)c1c[nH]c2ccccc12)N1CCCCCC1,-4.0,1674,1670,3.4,1589,-2.5,.,.,.
COc1c(F)c(F)c(C(=O)Nc2ccc3oc(-c4ccncc4)nc3c2)c(F)c1F,82.4*,.,.,74.4*,1606,3.4,71.2*,66.1*,48.6*
CC(C)(C)c1cc[n+](/C(C(=S)Nc2ccccc2F)=C(/[O-])c2ccc3c(c2)OCCO3)cc1,7.1,1459,1902,3.1,1596,5.8,.,.,.
Clc1ccc(Cl)c(-c2ccc(/C=N/c3ncn[nH]3)o2)c1,49.4*,.,.,58.2*,2699*,53.7*,52.8*,38.4*,29.9*
NNc1nc2c(-c3ccc(Cl)cc3)nnn2c2ccccc12,11.2,1621,1516,5.8,1573,2.4,.,.,.
COc1ccc2[nH]c3c(=S)nc[nH]c3c2c1,26.4*,2527*,2593*,23.2*,2492*,33.6*,16.2,8.3,12.2
CCN1CCN(C(=O)CSc2cc(=O)n(CC)c3ccccc23)CC1,23.0*,.,.,41.3*,2006*,43.6*,26.0*,17.0,18.1
N#Cc1cc(C(=O)c2cc(Br)ccc2O)cn(Cc2ccccc2)c1=O,31.3*,1805,2306,7.6,1955,14.0,27.3*,23.1*,17.7
O=C(Nc1ccc(Cl)c([N+](=O)[O-])c1)ONC1=NCCCCC1,3.0,1496,1907,1.1,1517,10.9,.,.,.
CCOC(=O)c1cc(C#N)c(N2CCN(c3ccccn3)CC2)nc1-c1ccccc1,-1.1,2015,1919,-0.2,1390,6.0,.,.,.
Cc1cc2c(cc(C(=O)OC(C(=O)NCc3ccco3)C(C)C)n2C)o1 (configuration not stated),-4.4,.,.,0.9,1764,10.1,.,.,.
O=C(Nc1nc(-c2ccc(S(=O)(=O)N3CCCCCC3)cc2)cs1)c1ccccc1,21.0*,.,.,7.8,2426*,15.4,52.3*,38.6*,33.3*
COc1ccc(/C=N/c2c(-c3ccco3)nc3ccccn23)cc1OC,33.5*,.,.,29.1*,1874,23.0*,16.9,8.0,5.9
CC(Oc1cccc(F)c1)c1ccnc2nc(/N=C/N(C)C)nn12 (configuration not stated),4.8,1493,1888,1.2,1765,0.2,.,.,.
SMILES,PPARg SRC1 recr,SRC3 TRFRET art,SRC1 TRFRET art,PPARg SRC-3 ag,TR-FRET SRC-2 ct,PPARg SRC-2 ag,PPARg SRC2 ag,PPARg SRC1 ag,PPARg SRC3 conf
CCOC(=O)Cc1csc(NC(=O)CSc2nc(-c3ccccc3)c(C#N)c(=O)[nH]2)n1,4.6,1539,1835,0.4,1702,6.2,.,.,.
Cc1ccc(NC(=O)c2ccccc2N(C)S(=O)(=O)c2ccccc2)c(C)c1,-4.7,1427,1659,-1.0,1487,4.3,.,.,.
COC1Cc2ccccc2N(C(=O)N2CCN(CCO)CC2)c2ccccc21 (configuration not stated),19.0*,.,.,0.9,1731,9.1,1.1,-1.4,-0.2
Cc1cc(C)cc(NC(=O)COc2ccc(C(=S)N3CCOCC3)cc2)c1,3.3,1512,1837,5.2,1486,-2.8,.,.,.
O=C(COC(=O)CNC(=O)c1cccc([N+](=O)[O-])c1)NCc1ccco1,-0.4,1646,1774,3.2,1465,-1.8,.,.,.
COc1ccc2[nH]c3c(Cl)ncnc3c2c1,0.6,1712,1758,2.2,1577,-0.2,.,.,.
O=C1c2ccccc2C(=O)c2c1ccc1c(=O)n(-c3ccccc3)[nH]c21,9.9,1724,1572,2.5,1455,5.9,.,.,.
Cc1ccc(C(C(=O)NCc2ccco2)N(CCc2ccccc2)C(=O)Cn2nnc3ccccc32)o1 (configuration not stated),7.8,1671,1885,32.4*,1653,15.6,11.8,4.7,15.8
O=c1c2cn[nH]c2[nH]c(=S)n1-c1cccc2ccccc12,17.3,2082*,2560*,16.8,2219*,24.3*,23.7*,15.3,17.4
CN(C)C(=O)COC(=O)c1ccccc1Sc1ccccc1C#N,12.7,1480,1957,4.4,1720,12.0,.,.,.
C(=N\Nc1nc2ccccc2[nH]1)/c1ccc2c(c1)OCO2,21.7*,1932,2193,10.4,2021*,4.8,12.0,17.2,8.9
CCCOc1ccc(C2C(C(=O)c3ccco3)=C(O)C(=O)N2CCCn2ccnc2)cc1 (configuration not stated),18.9*,.,.,24.2,1725,13.8,9.8,5.0,8.8
CNC(=O)NC(=O)CSc1nc(-c2cccs2)c(C#N)c(=O)[nH]1,41.0*,2978*,3256*,30.8*,3062*,55.7*,43.1*,29.4*,29.9*
Cc1cc2cc3c(cc2nc1SCc1ccc(C(=O)O)cc1)OCCO3,10.2,1655,1728,-6.4,1513,12.0,.,.,.
CCOC(=O)c1sc2nc(C)[nH]c(=S)c2c1C,24.6*,2353*,2663*,19.7,2175*,34.7*,30.3*,23.0*,20.9
